Tests used:
Settings in all cases: concentration: 10 µM; 24 h
HCC1569 [1] = assay: cell number relative to DMSO (% of DMSO); higher = more cells (less growth inhibition / toxicity)
Procedure, shortened: (§1)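 H1.0 nuclear intensity or cell number is stated as percent of the plate control, based on the median of replicates, and HCC1569 values were smoothed for positional effects. These came from HCC1569 and TDF cells treated with compounds at 10 µM for 24 h at 37 °C in triplicate, then fixed in 3.7% formaldehyde and stained with a rabbit anti-H1.0 antibody, an AlexaFluor 647 secondary and DAPI.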

TDF [2] = assay: as above
Procedure, shortened: as §1

TDF [3] = assay: H1.0 immunofluorescence intensity relative to DMSO (% of DMSO); higher = stronger H1.0 induction, active = 120 or more
Procedure, shortened: as §1

HCC1569 [4] = assay: H1.0 immunofluorescence intensity relative to DMSO (% of DMSO); higher = stronger H1.0 induction, active = 140 or more
Procedure, shortened: as §1
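Throughout, for H1.0 immunofluorescence intensity relative to DMSO: TDF is a line of transformed human dermal fibroblasts of mesenchymal origin.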
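Throughout, for cell number relative to DMSO: TDF denotes transformed human dermal fibroblasts of mesenchymal origin.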

SMILES	cell number (HCC1569 [1])	cell number (TDF [2])	H1.0 immunofluorescence intensity (TDF [3])	H1.0 immunofluorescence intensity (HCC1569 [4])
CCCOC(=O)c1cc(O)c(O)c(O)c1 [N-Propyl gallate]	89	91	100 (inactive)	107 (inactive)
O=C(O)COC(=O)Cc1ccccc1Nc1c(Cl)cccc1Cl [Aceclofenac]	104	101	95.3 (inactive)	103 (inactive)
CC(=O)OC1(C(C)=O)CCC2C3C=C(C)C4=CC(=O)CCC4(C)C3CCC21C (stereo not given) [Megestrol Acetate]	106	96.9	98.9 (inactive)	104 (inactive)
CCCCCCCCC=CCCCCCCCCOCC(COP(=O)([O-])OCC[N+](C)(C)C)OC(C)=O (stereo not given)	101	114	94 (inactive)	98.3 (inactive)
NS(=O)(=O)c1cc(C2(O)NC(=O)c3ccccc32)ccc1Cl (stereo not given)	101	98.1	96.1 (inactive)	104 (inactive)
Nc1nc(SCc2ccc([N+](=O)[O-])cc2)c2ncn(C3OC(CO)C(O)C3O)c2n1 (stereo not drawn) [S-(4-Nitrobenzyl)-6-thioguanosine]	101	98.2	94.5 (inactive)	93.2 (inactive)
O=C(COc1ccc(Cl)cc1)NC1CCC(NC(=O)COc2ccc(Cl)cc2)CC1 (stereo not given)	104	100	90.5 (inactive)	92.9 (inactive)
O=C(C=Cc1ccc(O)cc1)CC(=O)C=Cc1ccc(O)cc1 [bis-demethoxycurcumin]	82.7	98.6	92.7 (inactive)	104 (inactive)
Clc1ccc(C(Cn2ccnc2)OCc2ccsc2Cl)c(Cl)c1 (stereo not given) [Tioconazole]	102	94.9	103 (inactive)	113 (inactive)
COC(=O)C1=C(C)NC(C)=C(C(=O)OCCN(C)Cc2ccccc2)C1c1cccc([N+](=O)[O-])c1.Cl (stereo not given) [Nicardipine hydrochloride]	96.7	103	99.2 (inactive)	100 (inactive)
CC(C)Nc1cccnc1N1CCN(C(=O)c2cc3cc(NS(C)(=O)=O)ccc3[nH]2)CC1.CS(=O)(=O)O [Delavirdine mesylate]	101	102	99.1 (inactive)	110 (inactive)
Cc1cccc(C)c1OCC(C)N.Cl (stereo not given) [Mexiletene hydrochloride]	104	104	87.8 (inactive)	94.3 (inactive)
CC(=O)c1ccc(N2CCOCC2)cc1O [DNA-PK Inhibitor III]	99.1	93.9	93.9 (inactive)	118 (inactive)
Cc1cnc(-c2cnc(NCCNc3ccc(C#N)cn3)nc2-c2ccc(Cl)cc2Cl)[nH]1	70.4	74.4	114 (inactive)	112 (inactive)
O=C1CN(/N=C/c2ccc(-c3ccc([N+](=O)[O-])cc3)o2)C([O-])=N1.[Na+]	93.8	104	97.3 (inactive)	111 (inactive)
CC1CC2OC2C=CC=CC(=O)Cc2c(Cl)c(O)cc(O)c2C(=O)O1 (stereo not given) [Radicicol]	66.2	15.9	133 (active)	121 (inactive)
NC(N)=NCCCCN=C(N)N.O=S(=O)(O)O [Arcaine sulfate]	104	107	89 (inactive)	92.3 (inactive)
Cc1cc(Nc2nc(-c3ccccc3)nc3ccccc23)n[nH]1 [GSK-3 Inhibitor XIII]	57	46.1	112 (inactive)	182 (active)
CCN(CC)CCOCCOC(=O)C1(c2ccccc2)CCCC1.O=C(O)CC(O)(CC(=O)O)C(=O)O [Carbetapentane citrate]	86.4	89	107 (inactive)	97.4 (inactive)
CC[N+](C)(C)c1cccc(O)c1.[Cl-] [Edrophonium chloride]	102	113	96.1 (inactive)	95.7 (inactive)
N=C(N)N1CCc2ccccc2C1 [Debrisoquin]	103	102	96 (inactive)	96.4 (inactive)
O=C(O)CP(=O)(O)O [Phosphonoacetic acid]	101	109	95.9 (inactive)	96.9 (inactive)
Cl.N[C@@H](Cc1cnc[nH]1)C(=O)O [L-Histidine hydrochloride]	101	109	99 (inactive)	95.8 (inactive)
CCN(CC)CCOC(=O)c1ccc(N)cc1.Cl [Procaine hydrochloride]	105	100	91.3 (inactive)	97.8 (inactive)
Cl.NNc1nncc2ccccc12 [Hydralazine hydrochloride]	101	107	93.2 (inactive)	92 (inactive)

Source: the supplement of paper PMC7156485
